Measured values from article PMC11062922 (Nature Chemical Biology, 2023).
Like-named read-outs stand apart in the source and are kept apart here.

Columns and labels:
Parameters in all cases: species or system human, MV4-11 + K-562 + COLO205 + SK-N-BE2 + OVCAR-8
CDK7 = settings: read-out: apparent Kd, compound concentrations: 100 nM and 1000 nM (sheet 'Samples'), n = 1
CDKL5 = settings: read-out: apparent Kd; compound concentrations: 100 nM and 1000 nM (sheet 'Samples'), CATDS: 1.7260547192186899E-2; n = 1
ERCC2 = settings: read-out: apparent Kd; compound concentrations: 100 nM and 1000 nM (sheet 'Samples'), CATDS: 3.4220969225155197E-2; n = 1
FER = settings: read-out: apparent Kd; compound concentrations: 100 nM and 1000 nM (sheet 'Samples'), CATDS: 3.2819446415030699E-2; n = 1
PLK4 = settings: read-out: apparent Kd, compound concentrations: 100 nM and 1000 nM (sheet 'Samples'), n = 1
PRKAA1 = settings: read-out: apparent Kd, n = 1
PRKCQ = settings: read-out: apparent Kd, n = 1
PTK2B = settings: read-out: apparent Kd, n = 1
PTK2 = settings: read-out: apparent Kd; compound concentrations: 100 nM and 1000 nM (sheet 'Samples'), CATDS: 2.47359073742957E-2; n = 1
RPS6KA6 = settings: read-out: apparent Kd, n = 1
TNK2 = settings: read-out: apparent Kd; compound concentrations: 100 nM and 1000 nM (sheet 'Samples'), CATDS: 3.5082928227748202E-2; n = 1
LATS1 = settings: read-out: apparent Kd; compound concentrations:100 nM and 1000 nM (sheet 'Samples'); n = 1
MARK4 = settings: read-out: apparent Kd; compound concentrations:100 nM and 1000 nM (sheet 'Samples'); n = 1
PRKCD = settings: read-out: apparent Kd; compound concentrations:100 nM and 1000 nM (sheet 'Samples'); n = 1
MYLK3 = settings: read-out: apparent Kd; compound concentrations:100 nM and 1000 nM (sheet 'Samples'); n = 1
PRKD2 = settings: read-out: apparent Kd, n = 1
PRKD3 = settings: read-out: apparent Kd, n = 1
STK10 = settings: read-out: apparent Kd; compound concentrations:100 nM and 1000 nM (sheet 'Samples'); n = 1
FLT3 = settings: read-out: apparent Kd, compound concentrations: 100 nM and 1000 nM (sheet 'Samples'), n = 1
[1] = compound concentrations:100 nM and 1000 nM (sheet 'Samples')

`Cc1ccccc1-n1ncc(C(=O)c2ccccc2)c1N` [RO1151248-000] was tested. Which potency estimated from few doses (CDK7; CATDS: 3.2970650229379797E-2) did it give?
Its potency estimated from few doses is 492 nM.

What about the potency estimated from few doses (CDKL5) of the same molecule?
Its potency estimated from few doses is 2240 nM.

And the potency estimated from few doses (ERCC2)?
Its potency estimated from few doses is 462 nM.

What about the potency estimated from few doses (FER) of the same molecule?
Its potency estimated from few doses is 496 nM.

What about the potency estimated from few doses (PLK4; CATDS: 2.3524551530655802E-2) of the same molecule?
The potency estimated from few doses was 946 nM.

What about the potency estimated from few doses (PRKAA1; compound concentrations: 100 nM and 1000 nM (sheet 'Samples'), CATDS: 2.2348662654876499E-2) of the same molecule?
Its potency estimated from few doses is 1060 nM.

What about the potency estimated from few doses (PRKCQ; compound concentrations: 100 nM and 1000 nM (sheet 'Samples'), CATDS: 1.77818646264679E-2) of the same molecule?
Its potency estimated from few doses is 2020 nM.

What about the potency estimated from few doses (PTK2B; compound concentrations: 100 nM and 1000 nM (sheet 'Samples'), CATDS: 3.03657064915384E-2) of the same molecule?
Its potency estimated from few doses is 568 nM.

What about the potency estimated from few doses (PTK2) of the same molecule?
Its potency estimated from few doses is 848 nM.

And the potency estimated from few doses (RPS6KA6; compound concentrations: 100 nM and 1000 nM (sheet 'Samples'), CATDS: 3.3090095643126802E-2)?
Its potency estimated from few doses is 489 nM.

What about the potency estimated from few doses (TNK2) of the same molecule?
Its potency estimated from few doses is 443 nM.

Which potency estimated from few doses (LATS1) does the source give for `CCn1c(-c2nonc2N)nc2c(C#CC(C)(C)O)nc(O[C@@H](CN)c3ccccc3)cc21.O=C(O)C(F)(F)F` [GSK1007102B] here?
Its potency estimated from few doses is 23.2 nM.

What about the potency estimated from few doses (MARK4) of the same molecule?
The potency estimated from few doses was 768 nM.

What about the potency estimated from few doses (PRKAA1; [1]) of the same molecule?
Its potency estimated from few doses is 917 nM.

And the potency estimated from few doses (PRKCD)?
The potency estimated from few doses was 173 nM.

What about the potency estimated from few doses (PRKCQ; [1]) of the same molecule?
Its potency estimated from few doses is 71.9 nM.

What does the source list for `O=C(O)C(F)(F)F.O=c1[nH]ccc2nc(N[C@@H]3CCNC3)nc(Nc3cc(Cl)cc(Cl)c3)c12` [GSK2188764A]?
potency estimated from few doses (MARK4): 122 nM; potency estimated from few doses (MYLK3): 184 nM; potency estimated from few doses (PRKAA1; [1]): 799 nM; potency estimated from few doses (PRKCD): 222 nM; potency estimated from few doses (PRKCQ; [1]): 2080 nM; potency estimated from few doses (PRKD2; [1]): 1300 nM; potency estimated from few doses (PRKD3; [1]): 1470 nM; potency estimated from few doses (PTK2B; [1]): 46.7 nM; potency estimated from few doses (RPS6KA6; [1]): 618 nM; potency estimated from few doses (STK10): 992 nM

`CN(c1ccc(NC(=O)NCCN2CCOCC2)cc1)c1ccnc(Nc2ccc(CS(C)(=O)=O)cc2)n1.Cl` [GW830365A] was tested. Which potency estimated from few doses (FLT3; CATDS: 0.17522141736576) did it give?
Its potency estimated from few doses is 107 nM.

And the potency estimated from few doses (PLK4; CATDS: 4.9779081320457601E-2)?
The potency estimated from few doses was 1320 nM.

`CCN(CC)Cc1ccc(Nc2nccc(-c3cnn4ncccc34)n2)cc1` [GW780056X] was tested. Which potency estimated from few doses (CDK7; CATDS: 2.0395381874141399E-2) did it give?
Its potency estimated from few doses is 1240 nM.

What about the potency estimated from few doses (FLT3; CATDS: 9.2784316233310501E-2) of the same molecule?
Its potency estimated from few doses is 48.8 nM.

And the potency estimated from few doses (PRKD2; compound concentrations: 100 nM and 1000 nM (sheet 'Samples'), CATDS: 2.64855086193518E-2)?
The potency estimated from few doses was 580 nM.

And the potency estimated from few doses (PRKD3; compound concentrations: 100 nM and 1000 nM (sheet 'Samples'), CATDS: 3.09987339896893E-2)?
The potency estimated from few doses was 398 nM.
